Screening results deposited in PubChem BioAssay by National Center for Advancing Translational Sciences (NCATS).
Compounds with a hit are over-represented: about 8% of the library has one in this group of screens.
SARS PLpro yeast – inhibitors of SARS-CoV papain-like protease in yeast. Potency, µM (highest dose often 32.9 µM), inactives show at the top dose activity, positive = growth rescue, most hits filed as activators. S. cerevisiae expressing SARS-CoV PLpro, growth rescue. 330,000 tested, 0.19% active. AID 485353; calls by dose curve; further: potency means the concentration at half of the fitted maximal effect; 0% is about no effect; nearly all actives have a fitted effect of over 55% in size
FMDV antiviral – foot and mouth disease virus antiviral activity. 410,000 tested, 1.2% active. AID 1159524. Potency, µM (titrated, usually from 57.9 µM), without a hit: top-dose activity change, negative = inhibition, hits mostly inhibitors. FMDV antiviral cell-based qHTS; calls by dose curve; tested in HEK293T cells; further: read-out not given here; potency means the concentration at half of the fitted maximal effect; on the % scale 0 is the no-effect control and ±100 the full control effect; nearly all actives have a fitted effect of over 45% in size
Lassa entry inh – inhibitors of Lassa virus binding or cell entry. Potency, µM (doses to about 37.9 µM), for the others: at the highest dose activity change, negative = inhibition, usual class: inhibitors. 300,000 tested, 1.2% active. Lassa virus pseudotype entry inhibition, cell reporter; calls by dose curve; tested in HEK293 cells; further: potency means the concentration at half of the fitted maximal effect; on the % scale 0 is the no-effect control and ±100 the full control effect; nearly all actives have a fitted effect of over 50% in size
HCMV antiviral – human cytomegalovirus inhibition | HFF cells, HCMV-luciferase reporter, 72 h; hits give low values | activity change, negative = inhibition, % at 57.5 µM | 410,000 tested, 4.5% active | AID 1259415; in the data active means activity change below about -60%; inconclusive means no clear call, values can overlap the other calls; inactive means above about -39%; further: on the % scale 0 is the no-effect control and ±100 the full control effect
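Cell-based, HFFs, 1000 cells/well, 16 h 37C; cpds in DMSO + HCMV-luc, MOI 1 PFU/cell; 72 h 37C; OneGlo luminescence after 5 min RT; norm. to buffer vs Salinomycin 10uM.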
Marburg entry inh – inhibitors of Marburg virus binding or cell entry; 300,000 tested, 1.8% active; Potency, µM (highest dose often 37.8 µM), for the others: at the highest dose activity change, negative = inhibition, most hits filed as inhibitors; AID 540276; Marburg virus pseudotyped entry inhibition, cell reporter; calls by dose curve; tested in HEK293 cells; further: potency means the concentration at half of the fitted maximal effect; on the % scale 0 is the no-effect control and ±100 the full control effect
HCV inhibitor – HCV inhibition; Huh7.5.1 HCVcc-Cre infection, luciferase reporter, 44 h; Potency, µM (series often up to 41.8 µM), for inactives: at the top dose activity change, negative = inhibition, usual class: inhibitors; 340,000 tested, 3.4% active; active means well fitted inhibition curve with a large enough effect; inconclusive means small, poorly fitted or top-dose-only effect, or another doubt; inactive means no such curve, though single readings can be large or run the other way; further: potency means the concentration at half of the fitted maximal effect; on the % scale 0 is the no-effect control and ±100 the full control effect
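Seed cells (1,000/well) for 4 h; treat with compound and infect with HCVcc-Cre, moi about 0.5. Incubate 44 h, then detect luciferase activity.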
* hit, by the source's call; u = inconclusive; x = not tested or not shown; [ ] = another dose, or the depositor's remark.

SMILES	SARS PLpro yeast	FMDV antiviral	Lassa entry inh	HCMV antiviral	Marburg entry inh	HCV inhibitor
CCOc1ccc(/C=C/C(=O)C(C(N)=O)=C2SCCS2)cc1	-6.6%	21.7%	1.6%	-72.9*	u	10.5%
O=C1c2cc([N+](=O)[O-])cc3cc([N+](=O)[O-])cc(c23)C(=O)N1c1ccccn1	23.9%	12.6µM*	u	-14.1	u	u
Cc1cccc(C(=O)N(c2ccccn2)C(C)c2ccco2)c1 (stereo not drawn)	-0.1%	24.6%	-5.0%	30.8	-21.9%	8.3%
COc1ccc2[nH]c3c(=O)n(CCCN4CCOCC4)cnc3c2c1	0.3%	-4.9%	x	7.1	x	15.0%
CCOC(=O)c1ccc(CN(Cc2ccc(F)cc2)S(=O)(=O)c2cc(C(=O)Nc3ccccc3CC)ccc2F)cc1	x	-9.4%	0.5%[46.1 µM]	u	x	x
O=S(=O)(c1ccccc1)c1nnn2c1nc(NC1CCCCCC1)c1sccc12	x	-25.2%	8.8%[46.1 µM]	-6.3	x	x
Cc1ccc(C(=O)NC(=C(Cl)Cl)S(=O)(=O)c2ccccc2)cc1	-24.8%	u	u	-69.6*	u	11.2µM*
C=CCn1c(SCC(=O)Nc2sccc2C(N)=O)nc2sc(CC)cc2c1=O	1.7%	25.1µM*	u	-77.9*	12.6µM*	11.2µM*
COC(=O)c1ccc(C(=O)OC)c(NC(=O)c2cnn3c(C(F)F)cc(-c4ccccc4)nc23)c1	x	-12.4%	12.0%[46.1 µM]	0.0	x	x
CCOC(=O)[C@]12CCCC=C1N(Cc1cccc3ccccc13)C(=O)[C@H](CC(=O)NCc1ccc(OC)c(OC)c1)C2	x	u	x	-76.0*	x	x
O=C1CCCC=C1[C@@H](O)CCOCc1ccccc1	x	x	x	x	7.4%[14.2 µM]	x
COc1ccccc1CNc1nccn(-c2ccccc2)c1=O	x	26.6%	27.5%[46.1 µM]	54.9	x	x
CCC(=O)N(Cc1ccco1)c1nc(-c2ccc(OC)cc2)cs1	8.0%	-2.7%	u	-7.0	-22.6%	u
Cc1ccsc1/C=N/Nc1ncc(Cl)cc1Cl	-11.1%	-38.3%	u	u	-23.7%	12.6µM*
CC(/C=N/NC(=O)Cn1cnc2ccccc21)=C\c1ccccc1	15.3%	-8.2%	u	-70.0*	-13.8%	-5.2%
C#CCN(C[C@@H]1[C@@H](OC(=O)NCc2ccccc2F)[C@@H](OC(=O)NCc2ccccc2F)Cn2c(=O)ccc(=O)n21)S(=O)(=O)c1ccc(C)cc1	x	14.1µM*	x	-99.5*	x	x
O=C(Nc1ccc2ccccc2c1)c1onc2c1CCCC2	-6.2%	-48.6%	5.62µM*	9.0	-25.1%	u
O=C(OCC#CCSc1nnc(-c2cccc3ccccc23)s1)c1cccs1	1.8%	x	x	x	x	x
CCNc1nc(NCc2ccccc2)nc(SCC(=O)Nc2ccccc2)n1	18.4%	u	u	38.6	u	25.1µM*
COc1ccc(C(=O)C=Cc2ccc(OCc3ccccc3)c(OC)c2)cc1OC	x	u	x	-7.7	x	x
CN(C)c1ncc2nc(-c3ccccc3)c(=O)n(CCC#N)c2n1	x	-15.2%	x	x	x	x
N[C@@H](Cc1ccc(Oc2ccc(O)cc2)cc1)C(=O)O	x	x	x	x	-6.1%	x
COc1ccccc1NC(=O)N1CCN(c2ccnc3cc(Cl)ccc23)CC1	-0.5%	u	-22.5%	-67.0*	u	u
Fc1ccc(-c2nc(Nc3cccc(C(F)(F)F)c3)nc3c2COc2ccccc2-3)cc1	x	-3.5%	u	-7.1	u	x
CSc1nc(N)nc(SCC(=O)C23CC4CC(CC(C4)C2)C3)c1C#N	-22.1%	u	-5.8%	-32.7	20.6µM*	10µM*
SMILES	SARS PLpro yeast	FMDV antiviral	Lassa entry inh	HCMV antiviral	Marburg entry inh	HCV inhibitor
C=C[C@@H]1c2cc(C)ccc2N(S(=O)(=O)c2ccc(C)cc2)[C@H](c2ccc(OC(C)=O)cc2)C1(C#N)C#N	3.2%	0.0%	x	-97.4*	x	8.91µM*
Cc1cccc(OCc2ccc(-c3nc(C#N)c(NCc4cccnc4)o3)o2)c1	x	-10.4%	4.3%[46.1 µM]	-26.6	u	x
CC(=O)c1c(-c2ccccc2)c2cc(Cl)ccc2[nH]c1=O	0.5%	2.6%	-28.8%	-62.8*	-24.8%[14.2 µM]	2.4%
O=C(N/N=C/c1cnc(N2CCCCC2)s1)c1ccc(C(F)(F)F)cc1	-1.3%	-29.6%	x	14.2	x	11.2µM*
Cc1noc(C)c1S(=O)(=O)N1CCc2nc(-c3ccccc3)c3c(c2C1)CO[C@@H](C)C3	x	x	x	x	-12.2%[14.2 µM]	x
Cc1c(C(=O)N2CCOc3ccccc3C2)sc2ncnc(NCCCN3CCOCC3)c12	x	-9.8%	x	x	x	x
CCOC(=O)C1=C(C)N=c2s/c(=C\c3ccc(OCC(=O)O)cc3)c(=O)n2C1c1ccc(OC(C)C)cc1 (stereo not drawn)	-9.5%	39.8µM*	2.1%	-34.9	u	8.8%
O=C(CSc1nc2ccccc2c(=O)n1-c1ccccc1)N/N=C/C=C/c1ccccc1[N+](=O)[O-]	0.5%	-23.9%	x	-20.3	x	u
Cc1ccsc1/C=N/Nc1nc2ccccc2s1	-59.8%	-9.5%	u	10.5	u	u
Cc1cc(C)nc(SCc2nnc(SCC(=O)Nc3ccc(Cl)c(C(F)(F)F)c3)o2)n1	-12.3%	x	14.0%	-12.3	-8.3%	13.2%
COc1ccccc1N1CCN(C(=O)C2CCCN(S(=O)(=O)c3ccc(C)cc3)C2)CC1 (stereo not drawn)	-1.2%	u	x	0.0	x	u
COc1ccc(C[C@H](N)C(=O)N[C@H]2[C@@H](O)[C@H](n3cnc4c(N(C)C)ncnc43)O[C@@H]2CO)cc1	x	u	x	-98.4*	x	0.316µM*
COc1ccc(NCc2cc3cc4c(cc3n(CC(=O)Nc3ccccc3)c2=O)OCO4)cc1	x	3.6%	4.5%[46.1 µM]	71.7	x	x
Cc1ccc2cc(CN(Cc3ccco3)C(=O)c3cccs3)c(=O)[nH]c2c1	1.3%	-12.0%	u	101.6	1.26µM*	u
CCc1ccccc1NC(=O)Cn1c(=O)n(-c2ccc(C)cc2)c(=O)c2cc(OC)c(OC)cc21	x	-6.9%	21.4%[46.1 µM]	-2.1	1.6%[46.1 µM]	x
COC(=O)[C@H]1[C@@H](c2cccc(C(F)(F)F)c2)NC(=O)N(Cc2ccccc2)[C@@H]1C	x	x	x	x	25.5%[14.2 µM]	x
Cc1nnn(C23CC4CC(CC(C4)C2)C3)n1	x	0.9%	4.0%	20.5	2.2%	7.7%
COc1ccc(N2CCN(c3nc4ccc(C(=O)c5ccccc5)cc4n4cnnc34)CC2)cc1	x	-18.7%	25.6%[46.1 µM]	0.0	x	x
COc1ccccc1NC(=O)Cc1c(C(=O)O)[nH]c2ccc(Cl)cc12	x	-23.1%	14.7%[46.1 µM]	-25.8	x	x
CC1=Nc2cc(C(=O)NCCc3ccccc3)ccc2Sc2c(C)ccc(C)c21	x	-20.7%	-28.2%[46.1 µM]	-103.1*	u	x
CCC(C)C1NC(=O)C(NC(=O)C(CC(C)C)N(C)C(=O)C2CCCN2C(=O)C(C)O)C(C)OC(=O)C(Cc2ccc(OC)cc2)N(C)C(=O)C2CCCN2C(=O)C(CC(C)C)NC(=O)[C@H](C)C(=O)[C@H](C(C)C)OC(=O)CC1O (stereo partly drawn)	x	u	u	-97.3*	u	u
COc1cc(/C=C/c2ccc3cccc(O)c3n2)cc(Br)c1OC	-0.6%	-27.0%	-14.0%	u	u	11.2µM*
